Source: PubChem (several laboratories)
Sampled rows, rich in hits. Any-hit rate of the full collection: about 1.6%.
Redox H2O2 prof: compounds producing H2O2 with reducing agent – biochemical, NIH compound library profiling, artefact control for MLSCN library redox annotation, primary screen. DTT-dependent redox cycling H2O2, phenol red/HRP absorbance; 100% = 100 µM peroxide control, 0% = buffer. activation, % at 10 µM. 0.03% of 200,000 active. AID 878;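 active = activation of at least 50% relative to the plate's high and low controls in the primary single-dose screen; inactive = activation below 50%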;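 also: compound incubated with DTT at 0.8 mM final as the reducing agent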
S1P4 antag: antagonists of human S1P4 receptor; O95977; AID 1510; inhibition, % at 4.98 µM; 0.26% of 220,000 active; S1P4-expressing cells, antagonist mode, reporter read-out; in the data active = inhibition above about 29%
p97 ATPase inh: human p97 ATPase inhibition; P55072; recombinant p97 ATPase, Kinase-Glo ATP luminescence, 3 h; inhibition, % at 8 µM; 0.42% of 220,000 active; in the data active = inhibition above about 15%
Arbovirus inh: blocks arbovirus infection; inhibition, % at 10 µM; 0.37% of 200,000 active; arbovirus infection cell-based antiviral screen; AID 1251; in the data active = inhibition above about 30%
S1P3 antagonist: antagonists of human S1P3 receptor. Q99500. CHO S1P3 NFAT-BLA reporter, FRET fluorescence, antagonist mode. inhibition, % at 4.98 µM. 0.27% of 170,000 active. AID 485;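 active = inhibition above the plate cutoff, the mean inhibition of test wells on that plate plus 3 SD, cut at about 28% in these data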;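 also: cells challenged with S1P at its EC80 of 0.8 µM; blue over green emission ratio from cleaved BLA substrate after 4 h stimulation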
S1P4 agonist: human S1P4 receptor agonism; O95977; S1P4-expressing cell line, agonist reporter assay; activation, % at 4.98 µM; 0.35% of 220,000 active; AID 1509; in the data active = activation above about 11%
S1P4 agonist cf: human S1P4 agonism, confirmation; S1P4 agonist cell-based reporter assay; activation, % at 4.98 µM; 7% of 740 active; shares compounds with S1P4 agonist; in the data active = activation above about 12%
S1P1 agonist: counter-screen for S1P4 agonists: agonists of human S1P1; shares compounds with S1P4 agonist; S1P1 agonist cell-based assay, activation; 4% of 740 active; activation, % at 4.98 µM; AID 1563; in the data active = activation above about 21%
Target sequence (P21453 whole entry, looked up): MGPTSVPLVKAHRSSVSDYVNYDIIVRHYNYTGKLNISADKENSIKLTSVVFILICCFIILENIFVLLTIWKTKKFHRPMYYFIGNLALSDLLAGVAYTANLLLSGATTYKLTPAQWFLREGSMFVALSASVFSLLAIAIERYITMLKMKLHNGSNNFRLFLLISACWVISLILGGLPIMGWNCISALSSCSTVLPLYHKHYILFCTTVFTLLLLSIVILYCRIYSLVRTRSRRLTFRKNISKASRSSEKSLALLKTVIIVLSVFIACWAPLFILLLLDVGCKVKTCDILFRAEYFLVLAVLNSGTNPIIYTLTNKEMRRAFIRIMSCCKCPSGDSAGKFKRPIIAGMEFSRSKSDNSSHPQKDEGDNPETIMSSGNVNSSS
Each line names hits and unclear results; the compound was inactive in the other large screens (follow-up assays come after a bar, where shown).

COc1ccc(/C=N/NC(=O)c2cc(C34CC5CC(CC(C5)C3)C4)[nH]n2)cc1OC	none
CC(=O)C1=C(C)NC(SCC(=O)c2ccc(Cl)cc2Cl)=C(C#N)C1c1ccco1 (stereo unspecified)	S1P4 agonist 24 | S1P4 agonist cf 26 | S1P1 agonist inactive
COc1ccccc1-n1c(SCC(N)=O)nnc1-c1ccc(S(=O)(=O)N2CCCCC2)cc1	S1P4 agonist 23 | S1P4 agonist cf inactive | S1P1 agonist inactive
N#Cc1cc2c(=O)n3ccccc3nc2n(-c2ccccc2Cl)c1=O	S1P4 agonist 28 | S1P4 agonist cf 16 | S1P1 agonist 29
C=CCN(c1ccccc1)S(=O)(=O)c1cccc(C(=O)Nc2nc3ccccc3[nH]2)c1	S1P4 agonist 22 | S1P4 agonist cf inactive | S1P1 agonist inactive
COc1ccc(OCCOc2ccc(C)nc2[N+](=O)[O-])cc1	none
Cc1ccc(-n2c(SCC(=O)N3CC(=O)Nc4ccccc43)nc3ccccc3c2=O)cc1	S1P4 agonist 27 | S1P4 agonist cf inactive | S1P1 agonist inactive
COc1ccc(CNC(=O)c2sc3nc4c(c(C(F)(F)F)c3c2N)CCC4)cc1	S1P4 agonist 196 | S1P4 agonist cf inactive | S1P1 agonist inactive
O=C(N/N=C\c1ccc(O)c([N+](=O)[O-])c1)c1ccccc1-n1cccc1	S1P4 agonist 16 | S1P4 agonist cf inactive | S1P1 agonist inactive
CCOC(=O)c1c(NC(=O)CN2CCCc3ccccc32)sc(C(C)=O)c1C	S1P4 agonist 16 | S1P4 agonist cf inactive | S1P1 agonist inactive
COc1ccccc1OCC(=O)NCc1nc(-c2ccccc2)no1	S1P4 agonist 76 | S1P4 agonist cf inactive | S1P1 agonist inactive
O=C(Cn1cnc2ccccc21)N1CCN(S(=O)(=O)c2ccccc2)CC1	S1P4 agonist 15 | S1P4 agonist cf inactive | S1P1 agonist inactive
O=c1cc(CSc2nc(NCc3ccccc3)c3ccccc3n2)nc2ccc(Cl)cn12	S1P4 agonist 28 | S1P4 agonist cf inactive | S1P1 agonist inactive
COc1ccc(S(=O)(=O)Nc2cccc(C(C)=O)c2)cc1Br	none
COc1cc2c(cc1C1NC(=S)NC(C)=C1C(N)=O)CCCC2 (stereo unspecified)	none
Cc1ccc(OCCOc2ccc(Cl)cc2Cl)c([N+](=O)[O-])n1	S1P4 agonist 102 | S1P4 agonist cf 80 | S1P1 agonist inactive
CCCCc1noc(-c2c(-c3ccccc3Cl)noc2C)n1	none
CC(=O)c1nnn(-c2c(F)cccc2F)c1C	none (no result: Redox H2O2 prof, Arbovirus inh)
CC(C)c1cc(C(=O)OCC(=O)NC(=O)NCc2ccco2)c(O)c(C(C)C)c1	S1P4 agonist 44 | S1P4 agonist cf 36 | S1P1 agonist inactive
O=c1/c(=C/c2cn(-c3ccccc3)nc2-c2ccc(F)cc2)sc2nc3ccccc3n12	none (no result: S1P3 antagonist)
Cc1cccc(N2CCN(C(=S)Nc3ccc4nc5n(c(=O)c4c3)CCCCC5)CC2)c1C	none
COc1ccc(S(=O)(=O)Nc2cccc(N(C)S(C)(=O)=O)c2)cc1Br	S1P4 agonist 11 | S1P4 agonist cf inactive | S1P1 agonist inactive
C#Cc1cccc(-n2nnc(C(C)=O)c2C)c1	S1P4 agonist 68 (no result: Redox H2O2 prof, Arbovirus inh) | S1P4 agonist cf inactive | S1P1 agonist inactive
Cn1c(O)c(N=NC(=S)Nc2ccccc2F)c2cc(S(=O)(=O)N3CCOCC3)ccc21	S1P4 agonist 17 | S1P4 agonist cf inactive | S1P1 agonist inactive
Cc1ccc2nc(-c3ccc(NS(=O)(=O)c4ccc(F)c(F)c4)cc3)sc2c1	S1P4 agonist 30 | S1P4 agonist cf inactive | S1P1 agonist inactive
O=[N+]([O-])c1cc(-c2nnc(C34CC5CC(CC(C5)C3)C4)o2)cc([N+](=O)[O-])c1	none (no result: S1P3 antagonist)
COCCCn1c(=N)c(C(=O)NCC2CCCO2)cc2c(=O)n3ccccc3nc21 (stereo unspecified)	S1P4 agonist 12 | S1P4 agonist cf inactive | S1P1 agonist inactive
CCOC(=O)N1CCC(N2CCCC(C(=O)c3ccccc3OC)C2)CC1 (stereo unspecified)	none
Cn1c(-c2ccccc2)c(CCO)c2ccccc21	none
CC1(C)CC(=O)C(=Cc2cn(-c3ccccc3)nc2-c2ccc(Cl)cc2)C(=O)C1	none (no result: S1P3 antagonist)
O=C(NC(=S)Nn1cnnc1)c1cccc(Br)c1	none
C/C(CC(=O)Nc1ccc(Cl)cn1)=N\NC(=O)Cc1cccs1	none (no result: Redox H2O2 prof, Arbovirus inh)
CC(=O)Nc1ccc(S(=O)(=O)Oc2ccc(C(=S)N3CCCCC3)cc2)cc1	S1P4 agonist 29 | S1P4 agonist cf inactive | S1P1 agonist inactive
CC(=O)Nc1nn(C)c2nc(C)cc(C)c12	S1P4 agonist 28 | S1P4 agonist cf inactive | S1P1 agonist inactive
CCCn1c2c(c(O)c(C(=O)Nc3nccs3)c1=O)CCCC2	none
COc1ccc(NC(=O)C2CC(=O)NC(Nc3cccc(C)c3)=N2)cc1 (stereo unspecified)	none
CC(=O)NC(CC(=O)N(C)Cc1cccc(Cl)c1Cl)c1ccccc1 (stereo unspecified)	none
COc1ccc(OC)c(S(=O)(=O)NC(N)=NCCc2ccccc2OC)c1	S1P4 agonist 23 | S1P4 agonist cf inactive | S1P1 agonist inactive
Cc1cc(C=NCCCO)c(C)n1-c1cc(Cl)ccc1Cl	S1P4 agonist 13 | S1P4 agonist cf 21 | S1P1 agonist inactive
CCc1ccccc1NC(=S)N(CCN1CCCCC1)Cc1ccco1	none
COC(=O)c1ccc2c(c1)C(=O)/C(=C/c1ccc(C)cc1)O2	S1P4 agonist 13 | S1P4 agonist cf inactive | S1P1 agonist inactive
COCCCn1c(=N)c(C(=O)NCC2CCCO2)cc2c(=O)n3cccc(C)c3nc21 (stereo unspecified)	none
CCOC(=O)/C=c1\s/c(=C(\C#N)C(=O)OCC)n(-c2ccccc2)c1=O	S1P4 agonist 160 (no result: S1P3 antagonist) | S1P4 agonist cf inactive | S1P1 agonist inactive
Cc1[nH]c(=O)[nH]c(=O)c1S(=O)(=O)N1CCN(c2ccccc2F)CC1	none (no result: S1P3 antagonist)
O=C(/C=C/c1ccc(F)cc1)N1CCN(c2ccccn2)CC1	S1P4 agonist 16 | S1P4 agonist cf inactive | S1P1 agonist inactive
COc1ccc(/C(=N/OC(C)=O)c2nccc3cc(OC)c(OC)cc23)cc1OC	none (no result: Redox H2O2 prof, Arbovirus inh)
COc1ccc(CCN2C(=O)CC(NCc3ccc4c(c3)OCO4)C2=O)cc1OC (stereo unspecified)	S1P4 agonist 19 | S1P4 agonist cf inactive | S1P1 agonist inactive
N=c1c(C(=O)NCc2ccc(F)cc2)cc2c(=O)n3ccccc3nc2n1CC1CCCO1 (stereo unspecified)	S1P4 agonist 13 | S1P4 agonist cf 14 | S1P1 agonist inactive
Cc1cc(/C=N/n2cnnc2)c(C)n1-c1ccc(Cl)cc1Cl	none
C/C(=N\NC(=O)c1ccncc1)c1cc2ccccc2oc1=O	none
Cc1nn(C)cc1/C=N/NC(=S)Nc1ccc(Cl)cc1Cl	S1P4 agonist 15 | S1P4 agonist cf inactive | S1P1 agonist inactive
COc1ccc(OC)c(NC(=O)c2cccnc2Sc2ccccc2)c1	none
CCC1=NN2C(=N)/C(=C\c3cccn3-c3cccc(Cl)c3)C(=O)N=C2S1	none
